Source: the supplement of paper PMC6124720
Structures can show the parent of a compound that is named as a salt.

Tested on: Pseudogymnoascus destructans 20631-21
Assay: growth activity index (DuctApe, 0 = no growth, 9 = maximal growth) (index 0-9); higher = more fungal growth (less inhibition), active = 0 or less; extreme values may be limits of the assay
Conditions: temperature: 13 °C, YPD
[1] = concentration level (1-4, increasing; Biolog proprietary): 1
[2] = concentration level (1-4, increasing; Biolog proprietary): 2
[3] = concentration level (1-4, increasing; Biolog proprietary): 3
[4] = concentration level (1-4, increasing; Biolog proprietary): 4

Measured: growth activity index
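Note: biolog Phenotype Microarray plates PM21–25, OD595 followed daily over 11 days, growth curves converted to index, mean of two independent experiments.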

COc1cc(/C=C/C(=O)O)ccc1O [Ferulic acid] (Biolog plate: PM25)
inactive: [1] 1 | [4] 1
active: [2] 0 | [3] 0

O=C(O)C(O)C(O)C(=O)O (centres undefined) [Tartaric acid] (Biolog plate: PM25)
inactive: [1] 3.33 | [2] 2 | [3] 4.33 | [4] 1.33

Nc1c2ccccc2nc2ccccc12 [9-Aminoacridine] (Biolog plate: PM24)
inactive: [1] 5 | [2] 5.33 | [3] 7 | [4] 9

O=NO [Sodium Nitrite] (Biolog plate: PM23)
inactive: [1] 4.33 | [2] 2.67 | [3] 1 | [4] 1.33

NC[C@@H]1O[C@H](O[C@H]2[C@@H](O)[C@H](O[C@@H]3[C@@H](O)[C@H](N)C[C@H](N)[C@H]3O[C@H]3O[C@H](CO)[C@@H](O)[C@H](O)[C@H]3N)O[C@@H]2CO)[C@H](N)[C@@H](O)[C@@H]1O [Paromomycin] (Biolog plate: PM22)
inactive: [1] 1 | [2] 1 | [3] 0.667
active: [4] 0

[Cl][Mn][Cl] [Manganese chloride] (Biolog plate: PM21)
inactive: [1] 4 | [2] 5.25 | [3] 4.5 | [4] 4.5

N=C(N)N [Guanidine hydrochloride] (Biolog plate: PM21)
inactive: [1] 5.25 | [2] 5 | [3] 0.5 | [4] 0.25

CCCCCCCC(=O)[O-].[Na+] [Sodium Caprylate] (Biolog plate: PM23)
inactive: [1] 1 | [2] 3.33 | [3] 4 | [4] 4

NCCSCC(N)C(=O)O (centres undefined) [Thialysine] (Biolog plate: PM24)
inactive: [1] 4 | [2] 4 | [3] 4.67 | [4] 5

O=c1[nH]c(=O)n([C@H]2C[C@H](O)[C@@H](CO)O2)cc1F [Fluorodeoxyuridine] (Biolog plate: PM25)
inactive: [1] 4.67 | [2] 3.67 | [3] 4.33 | [4] 3

NC(N)=O [Urea hydrogen peroxide] (Biolog plate: PM22)
inactive: [1] 4.67 | [2] 4 | [3] 4.67 | [4] 4.33

CC(=O)OCC1=C(C(=O)O)N2C(=O)[C@@H](NC(=O)Cc3cccs3)[C@H]2SC1 [Cephalotin] (Biolog plate: PM22)
inactive: [1] 5.67 | [2] 5 | [3] 5 | [4] 1

O=C([O-])c1ccccc1.[Na+] [Sodium Benzoate] (Biolog plate: PM24)
inactive: [1] 4 | [2] 5 | [3] 4.67 | [4] 4.67

[I-].[K+] [Potassium iodide] (Biolog plate: PM22)
active: [1] 0 | [2] 0 | [3] 0 | [4] 0

Clc1ccc(COC(Cn2ccnc2)c2ccc(Cl)cc2Cl)c(Cl)c1 (centres undefined) [Miconazole Nitrate] (Biolog plate: PM24)
active: [4] 0
inactive: [1] 4.67 | [2] 0.333 | [3] 0.333

c1ccc(-c2nn(-c3ccccc3)[n+](-c3cccc4ccccc34)n2)cc1 [Tetrazolium violet] (Biolog plate: PM25)
inactive: [1] 4.33 | [2] 3 | [4] 2
active: [3] 0

N[C@@H]1CONC1=O [D-Cycloserine] (Biolog plate: PM21)
inactive: [1] 4 | [2] 5 | [3] 4.25
active: [4] 0

NO [Hydroxylamine] (Biolog plate: PM23)
inactive: [1] 4 | [2] 4 | [3] 2.67
active: [4] 0

O=S(=O)([O-])[O-].[Cu+2] [Copper (II) sulfate] (Biolog plate: PM21)
inactive: [1] 6 | [2] 6 | [3] 6 | [4] 6

CCCCCCCCCCCC[N+](C)(C)CCOc1ccccc1 [Domiphen bromide] (Biolog plate: PM21)
inactive: [1] 4 | [2] 2
active: [3] 0 | [4] 0

NC[C@@H]1O[C@H](O[C@H]2[C@@H](O)[C@H](O[C@@H]3[C@@H](O)[C@H](N)C[C@H](N)[C@H]3O[C@H]3O[C@H](CN)[C@@H](O)[C@H](O)[C@H]3N)O[C@@H]2CO)[C@H](N)[C@@H](O)[C@@H]1O [Neomycin] (Biolog plate: PM21)
inactive: [1] 5.25 | [2] 5 | [3] 2.5 | [4] 1.25
